Z-score data for 15 molecules are collected here from PubChem BioAssay.

A short description of test [1]: A549 cell viability effects, profiling panel, calcein-AM fluorescence, 48 h, basal (AID 1162). Particulars: higher = more signal.
Test [2] can be described thus: adipocyte viability effects, profiling panel, cell-based, 3T3-L1 adipocytes, calcein-AM fluorescence, 48 h, basal (AID 1163). Particulars: 3T3-L1 adipocytes viability, higher = more signal.
Test [3] is described as follows: HepG2 cell viability effects, profiling panel, calcein-AM fluorescence, 48 h, basal (AID 1164). As to conditions: higher = more signal.
A short description of test [4]: MM1S cell viability effects, profiling panel, calcein-AM fluorescence, 48 h, basal (AID 1165).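 Also: viability of MM1S multiple myeloma cells under basal unstimulated conditions.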 As to conditions: higher = more signal.
Test [5] in a line: basal RPMI8226 viability, no added stimulus, profiling panel, cell-based, calcein-AM fluorescence, 48 h, PK04 Diversity Set (AID 1166).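 Also: cells grown under basal conditions without added stimulus.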 Particulars: RPMI8226 myeloma viability, higher = more signal.
Test [6] is described as follows: basal HepG2 mitochondrial membrane potential changes, profiling panel, cell-based, JC-1 fluorescence, 24 h, 100 nL compound (AID 1167). Particulars: higher = more signal.
A short description of test [7]: basal 3T3-L1 adipocyte mitochondrial potential changes, profiling panel, cell-based, JC-1 fluorescence, 3T3-L1 adipocytes, 24 h, 100 nL compound (AID 1168). As to conditions: JC-1 mitochondrial fluorescence, higher = more signal, called active from +8 up or from −8 down.
The nature of test [8]: basal RPMI8226 mitochondrial membrane potential changes, profiling panel, cell-based, JC-1 fluorescence, 24 h, 100 nL compound (AID 1169). As to conditions: RPMI8226 myeloma, JC-1 mitochondrial potential fluorescence, higher = more signal.
The nature of test [9]: basal MM1S mitochondrial membrane potential changes, profiling panel, cell-based, JC-1 fluorescence, 24 h, 100 nL compound (AID 1170). Particulars: higher = more signal.
Test [10] in a line: A549 lung cancer cell viability effects, profiling panel, resazurin fluorescence, 24 h, PK04 Diversity Set (AID 1171). Particulars: higher = more signal, called active from +8 up or from −8 down. (Alamar Blue is a resazurin reagent that responds to reducing activity.)

Activity calls are given as the source filed them.
Also: test concentration not given here.

Regarding `N#Cc1ccc(-c2cccc(=O)o2)cc1`, the z-score in test [1] was -0.719; in test [2], -1.13; in test [3], 0.37; in [4], -0.0271; in test [5] it was -0.394; in test [6], -0.875. Also, the z-score is 0.492 (inactive) in test [7], 0.0366 in test [8], -0.548 in [9] and -0.0498 (inactive) in [10].

With `O=C1C[C@@](C(=O)NCc2ccccc2)(c2ccc([N+](=O)[O-])cc2)[C@@H](c2ccc(CO)cc2)N1C1CCCCC1`, the z-score is 0.691 in [1]; 1.34 in [2]; 2.22 in test [3]; 0.406 in test [4]; 0.956 in [5]; 2.33 in [6]. Further, the z-score in [7] is 1.58 (inactive); in test [8], -0.343; in test [9], 0.242; in test [10], -0.685 (inactive).

With `O=C(NCC(O)CO)[C@@]1(CCS(=O)(=O)c2ccccc2)N=C(c2ccc(OCCCO)cc2)O[C@H]1c1ccccc1` (stereo not given in full), the z-score in test [1] was 0.433; in test [2], 0.719; in test [3] it was -0.4; in [4], -1; in test [5] it was -2.47; in test [6], 0.956. Also, the z-score is -0.874 (inactive) in test [7], -0.694 in test [8], -0.745 in [9] and -0.0521 (inactive) in test [10].

Consider `O=C1C[C@@](C(=O)O)(c2ccc([N+](=O)[O-])cc2)[C@@H](c2ccc(CO)cc2)N1C1CCCCC1`, for which the z-score in test [1] is 0.903; in test [2], -0.0886; in [3] it was -0.28; in test [4], -1.43; in test [5] it was -2.67; in test [6], 0.969. Besides, the z-score was -1.22 (inactive) in [7], -0.145 in [8], -0.247 in test [9] and 0.361 (inactive) in [10].

For the molecule `COc1ccc(C(=O)Nc2ccc(CN3C(=O)[C@@]4(O[C@@H](CCn5cc(CCO)nn5)[C@H]([Si](C)(C)c5ccc(OC)cc5)[C@H]4C)c4ccccc43)cc2)cc1`, the z-score in test [1] is -0.883; in [2], -0.319; in [3] it was -3.14; in [4], -2.68; in test [5], -4.27; in [6], -1.29. Further, the z-score is -0.201 (inactive) in [7], -0.913 in test [8], -2.22 in test [9] and -3.31 (inactive) in test [10].

Take `C=CCNC(=O)[C@H]1[C@@H]2C(=O)O[C@@H](c3ccccc3)[C@@H](c3ccccc3)N2[C@@H](c2ccc(OCCO)cc2)[C@]12C(=O)Nc1ccccc12`: the z-score in [1] is 0.375; in test [2] it was 1.35; in test [3] it was -0.503; in [4], 0.287; in test [5] it was -0.62; in [6], -1.21. Moreover, the z-score is -0.00331 (inactive) in test [7], -0.522 in [8], -0.377 in test [9] and 1.02 (inactive) in test [10].

As to `CC1CC/C=C\[C@H]2OC34C=CCN(C(C)(C)C)C(=O)[C@H]3N(CCCO)C(=O)[C@@H]4C2C(=O)O1` (stereo not given in full), the z-score is -0.459 in test [1]; 0.0593 in test [2]; -0.869 in test [3]; 1.15 in [4]; -0.339 in test [5]; -0.749 in test [6]. Besides, the z-score in test [7] is -0.274 (inactive); in [8], -0.0634; in [9], 0.522; in [10], -0.0125 (inactive).

For the molecule `C=CC[C@@]1(C(=O)N(C)C)N=C(c2ccc(OCCCO)cc2)O[C@@H]1c1ccccc1CN=[N+]=[N-]`, the z-score in test [1] is 1.01; in [2], -0.114; in test [3] it was 1.41; in test [4], -1.81; in test [5], -1.58; in test [6], 1.67. The z-score in test [7] was 0.53 (inactive); in test [8], -0.797; in test [9], -0.479; in [10] it was 0.189 (inactive).

As to `COc1ccc(CCNC(=O)[C@@H]2c3ccccc3C(=O)N(Cc3ccccc3OC)[C@H]2c2ccc(CO)cc2)cc1`, the z-score in test [1] is 0.41; in test [2], -0.219; in test [3], -0.147; in [4] it was -0.147; in [5], 0.245; in test [6], 1.22. In addition, the z-score in [7] was -0.822 (inactive); in test [8], -0.167; in [9] it was -0.42; in test [10], 1.58 (inactive).

`[N-]=[N+]=Nc1ccccc1[C@H]1OC(c2ccc(OCCCO)cc2)=N[C@@]1(Cc1ccccc1)C(=O)NCC(O)CO` (stereo not given in full): the z-score in [1] is -0.761; in [2] it was 0.405; in [3], -0.629; in [4], -1.5; in test [5] it was -2.2; in test [6], 0.854. Also, the z-score is 0.291 (inactive) in test [7], -0.925 in [8], -1 in test [9] and -0.949 (inactive) in [10].

With `COC(=O)C1=CC(CCCO)=CC(c2cccs2)N(Cc2cc3c(cc2Br)OCO3)C=C1C(=O)OC` (stereo not given), the z-score in [1] was 0.236; in test [2], 0.425; in test [3], 0.897; in test [4], -1.26; in test [5], -0.188; in [6] it was 0.725. The z-score was -0.253 (inactive) in test [7], -0.131 in test [8], 0.398 in test [9] and -0.0673 (inactive) in [10].

Consider `CCCCC(=C=CC[C@H](O)c1ccc(CO)o1)CCO`, for which the z-score in test [1] is -0.231; in test [2] it was -0.652; in test [3], 0.115; in test [4] it was -0.562; in [5], -0.0295; in test [6], -0.787. Besides, the z-score in test [7] was -0.848 (inactive); in test [8], -0.0527; in test [9] it was -0.534; in test [10], -0.598 (inactive).

Take `CC1CC/C=C\[C@H]2OC34C=CCN(c5ccc(Cl)cc5)C(=O)[C@H]3N(CCCCCCO)C(=O)[C@]4(C)C2C(=O)O1` (stereo not given in full): the z-score in [1] is 0.943; in test [2], -3.94; in test [3] it was 0.606; in test [4], 1.88; in test [5], -0.368; in test [6] it was 0.232. Further, the z-score in [7] was 0.115 (inactive); in [8], 1.03; in [9] it was -0.439; in test [10], 0.523 (inactive).

As for `O=C(NCC(O)CO)C1N=C(c2ccc(OCCCO)cc2)N(c2ccccc2)O1` (stereo not given), the z-score is -0.508 in test [1]; -0.293 in test [2]; 0.285 in test [3]; 1.22 in [4]; -1.53 in [5]; 0.499 in test [6]. Moreover, the z-score in test [7] was -0.761 (inactive); in test [8] it was -0.877; in [9] it was 0.571; in [10], -0.0914 (inactive).

Take `CCOC(=O)C[C@H]1[C@H](OC(=O)Cc2ccc3c(c2)OCO3)[C@@H](NC(=O)c2ccc3ccccc3n2)c2cc(OCCCO)ccc2N1C(=O)Cc1ccc(OC)cc1`: the z-score in test [1] was 0.703; in test [2] it was 0.867; in test [3], 1.03; in test [4], 0.406; in test [5], -0.603; in test [6], 2.42. Besides, the z-score in test [7] was -0.115 (inactive); in [8], 0.167; in test [9] it was -0.882; in test [10] it was -0.64 (inactive).
